PubChem BioAssay AID743287 (Broad Institute, 2014)
The campaign covered roughly 370,000 compounds. About 2,300 (0.62%) were called active. The sample holds actives, similar compounds and a random draw of the others, so the mix is not that of the screen.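 How the source made its calls: active means lowest replicate activation of at least 40%, so every replicate reaches that level; inactive means the rest.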

assay: GLuc luminescence reporter in INS-1E cells, primary screen for activators of glucose-dependent secretion of insulin (AID 743287); conditions: INS-1E GLuc reporter insulin secretion, 2-3 h, at 16.6 µM, stronger effect = higher value;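 further: 0% = median of neutral control wells and 100% = median of IBMX positive control wells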

activation, inactive:
COc1ccc(-c2cnc3c(c2)C(=O)N([C@@H](C)CO)C[C@@H](C)[C@H](CN(C)C(=O)C2CCCCC2)O3)cc1 -13.6%
COc1ccc(-c2ccccc2[C@H]2[C@@H](C#N)N(C(=O)C3CCC3)[C@@H]2CO)cc1 -4.21%
CN1c2ccc(-c3ccc(F)cc3)cc2[C@@H]2[C@@H](CCN2C(=O)c2cccnc2)[C@H]1CO 18.2%
Cc1ccc(NC(=O)CSc2nnc(COc3ccccc3C)o2)cc1 6.85%
O=C(CCN1C(=O)C2C3C=CC(C3)C2C1=O)Nc1ccccc1F (stereo not given) 3.2%
CNC[C@H]1Oc2ccc(NS(=O)(=O)c3ccccc3)cc2CC(=O)N([C@H](C)CO)C[C@@H]1C 3.16%
Cc1ccc(C(C)C)cc1OCCN1CCCC1 12.9%
CN(C)CC(=O)N[C@@H]1CC[C@H](CCn2cc(C3CCCC3)nn2)O[C@H]1CO -11.3%
CCOC(=O)C1(Cc2cccc(OC)c2)CCCN(S(=O)(=O)c2cccnc2)C1 (stereo not given) -3.61%
O=C(C[C@H]1CC[C@H](NC(=O)CCN2CCCCC2)[C@@H](CO)O1)Nc1ccccc1 33.8%
COC(=O)C1=C(C)N(Cc2ccc(F)cc2)C(=S)NC1c1cccc(Cl)c1 (stereo not given) -20.6%
COc1ccc2c3c([nH]c2c1)[C@H](CO)N(C(=O)Nc1ccc(F)cc1)CC31CCN(C(=O)Nc2c(C)noc2C)CC1 -8.35%
COc1ccc2c3c(n(C)c2c1)[C@H](CO)N(C(=O)NC(C)C)CC31CN(CC2CCCCC2)C1 -8.45%
C[C@@H]1CN([C@H](C)CO)C(=O)c2cc(NC(=O)Cn3cnnn3)ccc2O[C@@H]1CN(C)C(=O)Nc1ccc2c(c1)OCO2 6.33%
CC(C)NC(=O)N(C)C[C@@H]1OCCCC[C@H](C)Oc2ccc(NC(=O)Nc3ccccc3)cc2C(=O)N([C@H](C)CO)C[C@@H]1C -11.5%
C[C@@H]1CN([C@H](C)CO)C(=O)c2cc(C#Cc3ccncc3)cnc2O[C@H]1CN(C)Cc1ccncc1 9.79%
COc1ccc2c3c(n(C)c2c1)[C@H](CO)N(Cc1ccccc1Cl)CC31CN(C(=O)CN(C)C)C1 11.4%
Cc1ccc(S(=O)(=O)N(C)C[C@@H]2Oc3ccc(NC(=O)Nc4ccc(F)cc4)cc3C(=O)N([C@H](C)CO)C[C@@H]2C)cc1 -24.3%
CC(=O)N(C)C[C@@H]1Oc2ccc(NC(=O)NC(C)C)cc2C(=O)N(C)C[C@H]1C 9.69%
CCCNC(=O)Nc1ccc2c(c1)OC[C@@H](C)N(CC1CCCC1)C[C@@H](C)[C@H](OC)CN(C)C2=O -11.9%
O=C(C[C@@H]1CC[C@@H](NC(=O)C2CC2)[C@@H](CO)O1)NCc1ccccc1Cl -6.27%
C[C@H](CO)N1C[C@H](C)[C@@H](CN(C)Cc2ccccc2)Oc2c(NC(=O)CCCCCC(=O)Nc3ccccc3N)cccc2C1=O -7.28%
Cc1ccnc(NS(=O)(=O)c2ccc(NC(=O)c3oc4ccccc4c3C)cc2)n1 -7.58%
CO[C@H]1CN(C)C(=O)c2cc(NS(C)(=O)=O)ccc2OC[C@@H](C)N(C(=O)NC(C)C)C[C@@H]1C 8.6%
CCc1cnc(N2[C@H](C#N)[C@H](c3ccccc3-c3ccccc3C)[C@H]2CO)s1 -14.3%
C[C@@H]1CN(C)C(=O)c2cccc(N(C)C)c2O[C@H]1CN(C)S(C)(=O)=O 23.8%
CC(=O)c1cccc(-c2cnc3c(NC=O)cc(-c4ccc(N5CCN(C)CC5)cc4)cn23)c1 9.93%
C[C@@H]1CN([C@@H](C)CO)S(=O)(=O)c2ccc(-c3ccncc3)cc2O[C@@H]1CN(C)C(=O)C1CCC1 7.69%
COc1ccc(C2OCC3(CO2)SC(=O)NC3=O)cc1OC (stereo not given) 21.8%
N#Cc1ccc(-c2ccc([C@@H]3[C@H]4CNC[C@@H]3N4Cc3ccc4c(c3)OCO4)cc2)cc1 3.4%
CCCC#Cc1ccc([C@H]2[C@H]3CN(C(=O)Nc4cccc(F)c4)CC(=O)N3[C@H]2CO)cc1 -20.8%
CNC[C@H]1Oc2cc(C#CCOC)ccc2S(=O)(=O)N([C@@H](C)CO)C[C@H]1C 4.43%
Cc1cc(NC(C)C)n2c(nc3ccccc32)c1C#N 4.84%
C[C@@H]1CN([C@H](C)CO)C(=O)c2cccc(NC(=O)Nc3ccc4c(c3)OCO4)c2O[C@H]1CN(C)C(=O)Nc1ccc(F)cc1 -11.4%
C[C@H]1CN([C@@H](C)CO)C(=O)Cc2cc(NC(=O)NC3CCCCC3)ccc2O[C@H]1CN(C)S(=O)(=O)c1ccccc1 -7.37%
Cc1noc(C)c1NC(=O)Nc1ccc2c(c1)CC(=O)N([C@@H](C)CO)C[C@H](C)[C@@H](CN(C)C(=O)Nc1ccc3c(c1)OCO3)O2 5.38%
CC(C)NC(=O)N(C)C[C@@H]1Oc2ncc(C3=CCCCC3)cc2C(=O)N([C@H](C)CO)C[C@@H]1C -12.5%
O=C(NCC1CCCCC1)c1cc(S(=O)(=O)N2CCCCC2)ccc1N1CCOCC1 -3.7%
COc1cccc(-c2ccc3n(c2=O)C[C@@H]2[C@@H](CO)[C@H](C(=O)NC4CCC4)[C@H]3N2C)c1 7.74%
COCC(=O)N1CCC2(CC1)CN(C(=O)Nc1ccccc1F)[C@@H](CO)c1c2c2ccc(OC)cc2n1C -10.5%
O=S(=O)(NCCc1ccc(Cl)cc1)c1cccs1 -20.9%
CN1C(=O)c2cc(NC(=O)C3CCC3)ccc2OC[C@@H]2O[C@@H](CC(=O)NCc3ccccc3F)CC[C@@H]21 19.7%
CCOc1ncccc1C(=O)NCCc1ccc(OC)cc1 35.2%
COc1ccc(-c2ccccc2[C@H]2[C@@H](CO)N(C(=O)c3cccnc3)[C@H]2C#N)cc1 -2.16%
C[C@@H]1CN(C)C(=O)c2cc([N+](=O)[O-])ccc2O[C@@H]1CN(C)C(=O)OC(C)(C)C 16%
COc1ccc(CN2CCCCC2C)cc1OC (stereo not given) 11.6%
COc1ccc2c3c([nH]c2c1)[C@@H](CO)N(C(=O)C1CC1)CC31CCN(C(=O)c2ccncc2)CC1 1.51%
CN(CCC(=O)Nc1cc(S(=O)(=O)N(C)C)ccc1Cl)CC(=O)Nc1ccc(F)cc1 -1.06%
CN1c2ccc(-c3cccc(F)c3)cc2[C@H]2[C@H](CCN2C(=O)C2CCCC2)[C@@H]1CO -41.3%
c1ccc(CCN2CN=C(Nc3nc4ccccc4o3)NC2)cc1 -24.2%
COc1ccc(S(=O)(=O)Nc2cccc3c2O[C@@H](CN(C)C(=O)Nc2cccc4ccccc24)[C@H](C)CN([C@@H](C)CO)C3=O)cc1 -8.86%
Cc1ccc2[nH]c(=O)c(CN(C)S(=O)(=O)c3cccc4nonc34)cc2c1 6.21%
COc1ccc2c3c([nH]c2c1)[C@@H](CO)N(Cc1ccc2c(c1)OCO2)CC31CN(C(=O)Nc2c(C)noc2C)C1 8.95%
COc1ccc(CCNC(=O)CCC(=O)NC2CCCCC2)cc1OC -1.71%
CNC[C@H]1Oc2ccc(NC(=O)CCC(F)(F)F)cc2C(=O)N([C@@H](C)CO)C[C@H]1C 4.67%
CCCCCc1c(-c2ccc(OC)c(OC)c2)ncn1CCc1ccccc1OC -29.6%
CO[C@@H]1CN(C)C(=O)c2ccc(NC(=O)Nc3ccccc3)cc2OC[C@@H](C)N(C(=O)Nc2c(C)noc2C)C[C@@H]1C -0.32%
CCCNC(=O)N1CC(=O)N2[C@H](CO)[C@H](c3ccc(C#Cc4cccc(OC)c4)cc3)[C@H]2C1 -24.3%

activation, active:
COC(=O)CSc1nc2ccccc2c(=O)n1Cc1ccccc1 50%
COc1ccc(C(=O)OCC(=O)Nc2cccc(C(C)=O)c2)cc1OC 67.3%
COc1ccc2oc(=O)c(C(=O)NCc3ccccn3)cc2c1 70.8%
CCOc1ccc(/C=N/NC(=O)CSc2ccccn2)cc1O 47.7%
CCCCc1nc(NCCN)c(C#N)c2c1CSC(C)(C)C2 44.2%
Nc1nc2c(Br)ccc(Br)c2cc1C(=O)NCCc1ccccc1 41.1%
CNc1nc(-c2ccccc2)cc(-c2ccccc2)n1 50.3%
CCCCCCCCCCOC(=O)Cn1c(COc2ccc(C)cc2)[n+](C)c2ccccc21 193%
O=C(CSc1nc(C2CC2)nc2ccccc12)Nc1ccc2c(c1)OCCO2 43.1%
Cc1cccc(-c2ccc(C3[C@@H]4CN(C(=O)Nc5ccc(C(F)(F)F)cc5)C[C@H]3N4)cc2)c1 (stereo not given in full) 763%
S=c1[nH]nc(-c2ccccc2)n1/N=C/c1c[nH]c2ccccc12 41.8%
COCCNc1nc(N)c([N+](=O)[O-])c(N2CCCCCC2)n1 52.3%
Clc1ccc(Cl)c(Oc2ccc(Oc3nc(Cl)ccc3Cl)cc2)n1 43.2%
COc1ccc(S(=O)(=O)N2CCOCC2)cc1NC(=O)COc1ccccc1 43.9%
CNC(=S)N/N=C/c1ccc(OCc2ccccc2)c(Br)c1 107%
COc1ccc(CCNC(=O)NS(=O)(=O)c2ccc(C)cc2)cc1OC 58.1%
CCSc1ncnc2c(C#N)c3n(c12)CCCCC3 47.4%
